Compounds without any hit were thinned out: in the full panel of roughly 83,000, 20% have a hit.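 Single-concentration screen, 48 h exposure, 96-well plates. Endpoint: percent growth. Below 10 = active.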 Activity calls are given as the source filed them.

The subject of the assay is HCT-15 colon. Kind of assay: NCI-60 one-dose screen, 48 h (100 = growth as untreated, 0 = no growth, -100 = all killed). The settings on record: 10 µM unless noted.
With `CC(=O)OC[C@H]1OC(Sc2sc(C(=O)c3ccc(C)cc3)c(N)c2-c2nc3ccccc3s2)[C@H](OC(C)=O)[C@@H](OC(C)=O)[C@@H]1OC(C)=O` (stereo partly specified), the growth was 59.5% (inactive).

Regarding `COC1=C(C)C(=O)c2c(c(CCCl)c3n2CCC3O)C1=O` (stereo unspecified), the growth is 2.73% (active).

In the case of `Oc1ccc(C#CCOc2ccccc2)cc1CNCCN(Cc1ccccn1)Cc1ccccn1`, the growth was 4.51% (active).

As for `CCc1nnc(NC(=O)c2nnn(-c3ccccc3)c2-c2ccco2)s1`, the growth was 51.5% (inactive).

Take `CNc1nc2c(s1)C(c1cccc(F)c1)CC(=O)N2` (stereo unspecified): the growth was 104% (inactive).

Take `CC(=O)O.CN1[CH-]N(Cc2ccc(C#N)cc2)c2ccccc21.[Ag+]`: the growth is 102% (inactive).

For the compound `O=C(Nc1ccc(F)cc1F)c1cc(F)ccc1O`, the growth was 12.4% (inactive).

Take `CCc1ccc(Oc2c(-c3ccc(OCc4ccc(Cl)cc4)cc3O)nn(C)c2C(F)(F)F)cc1`: the growth is 4.91% (active).

For `CCC(=O)Nc1ccc(-c2nc(-c3cccc(OC)c3)c(-c3ccnc(Br)c3)[nH]2)cc1`, the growth was 21.5% (inactive).

With `CC/C=C\C[C@@H](O)C/C=C1/C(=O)C=C[C@H]1C/C=C\CCCC(=O)OC`, the growth was -31.3% (active).

Take `CC(=O)CC(c1ccccc1)c1c(C)[nH]c2ccccc12` (stereo unspecified): the growth is 97.5% (inactive).

As to `Cc1nc2cnc(N)c(C#Cc3cncc(C(=O)Nc4ccc(CN5CCN(C)CC5)c(C(F)(F)F)c4)c3)c2nc1C`, the growth was 2.84% (active).

Turning to `COc1ccc(-c2nc(NCCO)[nH]c(=O)c2C#N)cc1`, the growth was 104% (inactive).

Regarding `COc1ccn2c(C(C)=O)cc(C(=O)c3ccc4c(c3)Sc3ccccc3N4)c2c1`, the growth was 15% (inactive).

On to `COC(=O)C(Cc1ccccc1)NC(=O)NC(=O)NC(=O)CI` (stereo unspecified), for which the growth is 12% (inactive).

`O=C1CCC(C(=O)NCCNCCNC(=O)C2CCC(=O)N2)N1` (stereo unspecified): the growth is 99.8% (inactive).

Regarding `C(=N/Nc1ncnc2nc[nH]c12)/c1ccccn1`, the growth is 35.4% (inactive).

As to `CCCCCCCCCCCCCCCCCCOc1ccc(CC(=O)OCC[N+](C)(C)C)cc1`, the growth is 102% (inactive).

Take `COc1ccc([C@H]2c3cc(OC)c(OC)cc3C=C(C=O)C2CO)cc1OC` (stereo partly specified): the growth is 43.1% (inactive).

For `Cc1nn(-c2ccccc2)c(-n2ccnc2)c1/C=N/Nc1nc(-c2ccc(Cl)c(Cl)c2)cs1`, the growth was 23.8% (inactive).

`Cc1ccc2c(n1)C(=O)C(Cl)=C(Nc1ccccc1C(C)C)C2=O`: the growth is 27.6% (inactive).

Consider `Cc1cccc2c3c(sc12)C(c1ccc(Cl)cc1)C(C#N)=C(/N=C/c1ccc(Cl)cc1)O3` (stereo unspecified), for which the growth is 8.99% (active).

In the case of `Cc1ccc2c(-c3cc(-c4ccccc4)nc(N)c3C#N)cc(=O)oc2c1`, the growth is 105% (inactive).

Regarding `Cc1ncc(C(=O)Nc2ccc(CN3CCN(C)CC3)c(C(F)(F)F)c2)cc1C#Cc1ccc(N)nc1`, the growth is 6.59% (active).

In the case of `COc1ccc(CN2c3ccccc3Sc3ccccc32)c(F)c1`, the growth is 35.4% (inactive).

Regarding `COc1ccc(C(=O)C[C@]2(O)C(=O)Nc3c(Cl)ccc(Cl)c32)cc1`, the growth was 22.6% (inactive).

As for `c1ccc2c(-c3nc(-c4c[nH]c5ccncc45)cs3)c[nH]c2c1`, the growth is 6% (active).

With `C=CCNc1ccc2c3c(cccc13)C(=O)N(N1C(=O)c3cccc4cccc(c34)C1=O)C2=O`, the growth is 102% (inactive).

Consider `N#Cc1c(-c2ccccc2)nc(SCC(=O)Nc2nc(-c3ccc(Cl)cc3)cs2)[nH]c1=O`, for which the growth was 104% (inactive).

For the compound `COc1cc(C(=O)/C=C/c2c(Cl)nc3sccn23)cc(OC)c1OC`, the growth is 59.4% (inactive).

As to `COc1ccc(-c2cc(-c3ccc(Cl)cc3)c(C#N)c(=O)n2CCCCCC(=O)Nc2ccccc2N)cc1`, the growth was 23.1% (inactive).

Turning to `COc1cccc(/C=C2\C=C(c3ccccc3)N(Cc3ccccc3)C2=O)c1`, the growth is 38% (inactive).

`CCOC(=O)c1cn2ncnc(Oc3ccc(NC(=O)NCCN(C)C)c(Cl)c3)c2c1C`: the growth is 23.2% (inactive).

Take `COc1ccc(N2C(=O)C(Oc3ccccc3)C2c2ccc(C)cc2)cc1` (stereo unspecified): the growth is 91.2% (inactive).

With `O=[N+]([O-])c1ccc(Cl)c(-c2cc(CCCCO)on2)c1`, the growth is 110% (inactive).

For `COc1cccc2nc3n(c12)C(c1c(F)cccc1F)SC3` (stereo unspecified), the growth is 101% (inactive).
